This note sets out measurements from PubChem BioAssay (NCI).

Molecules are shown by their SMILES. Values joined by “and” are separate entries in the source; they are usually repeats but may differ in a detail not shown here. Equal entries are not always repeated. Compounds without any hit were thinned out: in the full panel of roughly 83,000, 20% have a hit.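 48-hour exposure, single concentration, 96-well plates; percent growth endpoint where 0 means no net growth. Active: below 10.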 Values without a mark were called inactive. Active and inactive are the calls of the source.

The assay deals with MDA-MB-468 breast. The assay is described as follows: NCI-60 one-dose screen, 48 h (100 = growth as untreated, 0 = no growth, -100 = all killed). As to conditions: 10 µM unless noted.
Regarding `S=c1[nH]c(=S)c2c(-c3ccccc3)c(-c3ccccc3)oc2[nH]1`, the growth is 96.7%. Next, `OCc1cccc(-c2ccc3ncc(-c4nc(NC5CC5)ncc4F)n3c2)c1`: -39.1% (active); `C=C(c1ccc(C(=O)O)cc1)c1cc2c(cc1C)C(C)(C)CCC2(C)C`: 109% and 103%. Next, `CCC(C)C1NC(=O)C(CCNCS(=O)(=O)O)NC(=O)C(NC(=O)C(CCNCS(=O)(=O)O)NC(=O)C(NC(=O)C(CCNCS(=O)(=O)O)NC(=O)CCCCC(C)C)C(C)O)CCNC(=O)C(C(C)O)NC(=O)C(CCNCS(=O)(=O)O)NC(=O)C(CCNCS(=O)(=O)O)NC(=O)C(C(C)CC)NC1=O` (stereo unspecified): 16%; `COc1cccc(C(Cc2ccccc2)Nc2ccccc2)c1OC` (stereo unspecified): 111%; `CCCCCCCCCC1=NC(C)(C)CN1C(C)(C)CO`: 70.3%. With `CC(C)(C)c1cc(C=Nc2cccc(C(F)(F)F)c2)c(O)c(C(C)(C)C)c1` the figure was 95.8%; with `O=C(Nc1ccc(Nc2ccncc2)cc1)c1ccc(C(=O)Nc2ccc(Nc3ccncc3)cc2)cc1`, 2.69% (active). Turning to `COc1ccc(OC)c(/C=C2\Oc3cc(OCCCN4CCCC4)ccc3C2=O)c1`, the growth is 77.7%. Regarding `Cc1ccncc1NC=O`, the growth is 107%.

For the molecule `O=C1NN(c2ccccc2)C(c2ccc3c(c2)OCO3)N2CCC[C@@H]12` (stereo partly specified), the growth was 121%.
